Screening data (PubChem BioAssay)
The list is not random: actives were taken first. Their share in the collection is about 7.8%.
MARV entry inh – qHTS for inhibitors of binding or entry into cells for Marburg Virus; Marburg virus pseudotyped entry inhibition, cell reporter; Potency, µM (series often up to 37.8 µM), for inactives: top-dose activity change, negative = inhibition, hits mostly inhibitors; 300,000 tested, 1.8% active; calls by dose curve; tested in HEK293 cells; also: potency is read from the fitted curve at half-maximal effect
Vaccinia Venus – qHTS for Stage-Specific Inhibitors of Vaccinia Orthopoxvirus: Venus Reporter Primary qHTS; Vaccinia virus Venus reporter expression, fluorescence; Potency, µM (top dose mostly 36.5 µM), for inactives: at the highest dose activity change, negative = inhibition, actives largely listed as inhibitors; 330,000 tested, 0.46% active; AID 720580, 2013; calls by dose curve; tested in A549 cells; also: potency is read from the fitted curve at half-maximal effect; nearly all actives have a fitted effect of over 30% in size
HCMV inh – qHTS Assay for inhibitors of the human cytomegalovirus (HCMV); 410,000 tested, 4.5% active; activity change, negative = inhibition, % at 57.5 µM; AID 1259415, 2018; HFF cells, HCMV-luciferase reporter, 72 h; stronger effect = lower value; in the data active = activity change below about -60%; inconclusive = no clear call, values can overlap the other calls; inactive = above about -39%
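Two compound doses tested in HFFs infected with HCMV-luciferase, MOI 1 PFU/cell, 72 h at 37C. Lysate luminescence read with OneGlo; data normalized against buffer-only and 10uM Salinomycin inhibitor controls.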
HCV inh – qHTS Assay for Inhibitors of Hepatitis C Virus (HCV). Huh7.5.1 HCVcc-Cre infection, luciferase reporter, 44 h. Potency, µM (titrated, usually from 41.8 µM), without a hit: at the highest dose activity change, negative = inhibition, actives largely listed as inhibitors. 340,000 tested, 3.4% active. AID 651820, 2012; active = well fitted inhibition curve with a large enough effect; inconclusive = small, poorly fitted or top-dose-only effect, or another doubt; inactive = no such curve, though single readings can be large or run the other way; also: potency is read from the fitted curve at half-maximal effect
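A cell-based infection assay in which seeded cells (1,000 per well) receive test compound after 4 h, are inoculated with HCVcc-Cre at approximately 0.5 moi, and are incubated 44 h before luminescence detection.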
Vaccinia mCherry – qHTS for Stage-Specific Inhibitors of Vaccinia Orthopoxvirus: mCherry Reporter Primary qHTS; 310,000 tested, 0.63% active; AID 720579, 2013; Potency, µM (doses to about 36.5 µM), for the others: top-dose activity change, negative = inhibition, hits mostly inhibitors; Vaccinia virus mCherry reporter infection, fluorescence; calls by dose curve; tested in A549 cells; also: potency is read from the fitted curve at half-maximal effect; nearly all actives have a fitted effect of over 35% in size
LASV entry inh – qHTS for Inhibitors of binding or entry into cells for Lassa Virus | Lassa virus pseudotype entry inhibition, cell reporter | Potency, µM (doses to about 37.9 µM), inactives show top-dose activity change, negative = inhibition, actives largely listed as inhibitors | 300,000 tested, 1.2% active; calls by dose curve; tested in HEK293 cells; also: potency is read from the fitted curve at half-maximal effect; nearly all actives have a fitted effect of over 50% in size
Starred values were filed as active, the others as inactive; i = inactive; ? = inconclusive; . = no result shown; ! = not active in a repeat; [ ] = remark or other dose. % is scaled to controls: 0 for no effect and ±100 for the full control effect.

SMILES | MARV entry inh | Vaccinia Venus | HCMV inh | HCV inh | Vaccinia mCherry | LASV entry inh
C#CCN(C[C@@H]1[C@@H](OC(=O)NCc2ccc(OC)c(OC)c2)[C@@H](OC(=O)NCc2ccc(OC)c(OC)c2)Cn2c(=O)n(CCCCCC)c(=O)n21)S(=O)(=O)c1ccc(C)cc1 | . | -26% | -16 | . | -10% | .
CCCC(=O)NC(c1cccs1)c1cc([N+](=O)[O-])c2cccnc2c1O (centres undefined) | ? | -26% | -99* | ? | ? | ?
COc1cccc(C2C3=C(N=c4s/c(=C\c5cccc(O)c5)c(=O)n42)c2ccccc2CC3)c1OC (centres undefined) | -23% | ? | -96* | ? | -26% | ?
O=C(Cn1cc[n+](Cc2ccccc2)c1)c1ccc([N+](=O)[O-])cc1 | ? | -14% | ? | ? | ? | ?
COc1ccc(CC(=O)Nc2ccc(OC)nc2)cc1 | 1%[46.1 µM] | -10% | -1 | 5% | -16% | 14%[46.1 µM]
O=C(/C=C/NNC(=O)c1ccccc1)c1ccc(Br)cc1 | ? | 1% | 39 | 2.2µM* | -15% | ?
COc1ccc(OC)c(CNC(=O)NCc2noc3ccc(C)cc23)c1 | . | 4% | 14 | . | -2% | 14%[46.1 µM]
COc1ccc(C2CC(c3cccc(C(F)(F)F)c3)=NN2c2ccc(S(N)(=O)=O)cc2)cc1 (centres undefined) | . | ? | -101* | ? | ? | .
COc1ccc(C(=O)OCC(=O)NC23CC4CC(CC(C4)C2)C3)c(O)c1 | . | -27% | -27 | . | ? | .
Cc1ccc(Cc2c(C)nc3c(-c4ccccc4)c(C)[nH]n3c2=O)cc1 | ? | ? | -73* | . | ? | 8%[46.1 µM]
CCOC(=O)N1C(=O)C[C@](Sc2ccc(OC)cc2)(c2nc(C)no2)[C@H]1c1ccc(OC)cc1 | . | . | -22 | . | . | .
CCn1c(=O)c2c3c(sc2n(C)c1=O)CCC3 | 1% | . | ? | -11% | . | 2%
Cc1cc(N2CC(C)OC(C)C2)nc2ccccc12 (centres undefined) | 18%[46.1 µM] | -19% | -80* | ? | -18% | 2%
C#CCCCO/N=C1\C[C@@H](O)[C@@H](O)[C@@H]2[C@@H]3C(=O)N(Cc4ccc5c(c4)OCO5)C(=O)[C@@H]3CC[C@@H]12 | -7%[14.2 µM] | . | . | . | . | .
COc1ccc(-c2noc(N(C)CC(=O)Nc3cccc(C(F)(F)F)c3)n2)cc1 | -12% | ? | 36 | 11µM* | . | -18%
Cc1ccc(-n2nc3c(N4CCC(C(=O)NCc5ccccc5Cl)CC4)nnc(C)c3c2C)cc1 | . | 10µM* | -28 | . | ? | -15%[46.1 µM]
CC(C)CC(N(C)C)C1(c2ccc(Cl)cc2)CCC1 (centres undefined) | . | -12% | ? | 3.5µM*! | -2% | .
CCOc1nc(Nc2ccc([N+](=O)[O-])cc2)nc(NC(C)(C)C)n1 | ? | -1% | 50 | ? | -13% | ?
CCCCCCCCNS(=O)(=O)CCNCCc1ccccc1 | . | ? | -17 | 16% | -19% | .
N#Cc1ccccc1N/C=C/C(=O)c1ccc(Cl)cc1 | ? | ? | 82 | ? | -4% | 13µM*
CN(C)CCNC(=O)C(=O)NCC1OCCN1S(=O)(=O)c1cc(F)ccc1F (centres undefined) | 12% | -14% | -61* | 19% | i | -1%
Cc1cc(C)nc(N/N=C2/CCCC/C2=C\c2ccccc2)n1 | ? | -29% | -113* | ? | ? | .
CSc1ccccc1NC(=O)c1cc(-c2cccnc2)nc2ccc(Br)cc12 | ? | -10% | -73* | 11µM* | i | ?
COc1cccc(CSc2nc3sc(C)c(C)c3c(=O)n2Cc2ccco2)c1 | 15µM* | . | 33 | -27% | . | ?
CCc1ccc(-c2cc(C(=O)NN3CCOCC3)c3ccccc3n2)cc1 | 1% | ? | -2 | 26% | . | 3%
SMILES | MARV entry inh | Vaccinia Venus | HCMV inh | HCV inh | Vaccinia mCherry | LASV entry inh
CCOC(=O)c1c(CS(=O)(=O)c2ccccc2)n(C)c2cc(Br)c(O)c(CN(C)C)c12 | 6%[46.1 µM] | -13% | ? | ? | -23% | -30%[46.1 µM]
COc1ccc(CNC(=O)CCc2c(C)nc3nc(CNC(=O)OC(C)(C)C)nn3c2C)cc1 | 2%[46.1 µM] | 1% | -15 | . | 2% | 12%[46.1 µM]
CC(C)NC(=O)COC(=O)CNC(=O)C1CCCCC1 | . | -15% | . | . | 4% | .
CCn1c(SCC(=O)NCc2ccco2)nc2ccccc2c1=O | . | . | -11 | -7% | . | .
CCCOc1ccc(NC(=O)CC2C(=O)N(CC)C(=S)N2CCCN2CCN(Cc3ccccc3)CC2)cc1 (centres undefined) | ? | ? | -84* | ? | -29% | ?
CCN(CC)S(=O)(=O)c1ccc(C)c(NC(=S)N2CCN(C/C=C/c3ccccc3)CC2)c1 | . | ? | ? | 8.9µM* | ? | .
N=c1ccn(Cc2ccc(Cl)cc2Cl)cc1 | -12% | ? | -97* | 2.8µM* | . | ?
C=CCOc1c(Br)cc(CNc2ccc(NC(=O)C(C)C)c(OC)c2)cc1OC | ? | . | -98* | 10µM* | . | ?
COc1cc2c(cc1OC)C(c1ccc(F)cc1)N(c1ccccc1)C(=O)C2 (centres undefined) | 1%[46.1 µM] | 3% | 28 | . | -3% | -5%[46.1 µM]
Cc1cc(C(C)(C)C)ccc1OCCOCCN1CCCC1 | 8.2µM* | -22% | -29 | ? | -3% | ?
CN(C)C1(c2nnnn2-c2ccc(Cl)cc2)CCCCC1 | . | -10% | -38 | 14% | i | .
CCC(C)NC(=O)C1CCC(=O)N(c2ccc3c(c2)OCO3)C1c1ccc(OC)cc1 (centres undefined) | . | -13% | -62* | -4% | -22% | .
O=C(NCCc1nnc2n1CCN(Cc1ccccn1)CC2)c1ccc(F)cc1 | . | -6% | . | . | -8% | .
COc1ccc(Cl)cc1Nc1nc(-c2sc(NC(=O)C(C)(C)C)nc2C)cs1 | . | -25% | -90* | ? | -29% | .
CCCCNC(=O)C1(C)CCN1C(=O)c1ccc2c(c1)C(C)(C)CCC2(C)C (centres undefined) | . | -17% | 11 | . | -22% | .
COc1cc(C#Cc2c(-c3cncn3C)n(C)c3ccc(Br)cc23)cc(OC)c1 | . | ? | -9 | 1.1µM* | -15% | .
COC(=O)c1ccc(N2C(=O)Cc3cc(OC)c(OC)cc3C2c2ccc(F)cc2)cc1 (centres undefined) | -12%[46.1 µM] | 10% | 12 | . | 3% | -26%[46.1 µM]
Cc1cccc(C#Cc2ccccc2)n1 | ? | -16% | -65* | 1.1µM* | -6% | ?
N#Cc1c(-c2ccc(Cl)cc2)[nH]c2ccccc12 | . | . | -38 | . | . | .
